Source: PubChem BioAssay (National Center for Advancing Translational Sciences (NCATS))
The list is not random: actives were taken first. Their share in the collection is about 6%.
D1 potentiator: potentiators of human D1 dopamine receptor | P21728 | HEK293 TREx D1 cells, calcium flux, dopamine EC20 potentiation | 360,000 tested, 0.036% active | potentiation, % at 10 µM; in the data active means potentiation above about 30%; further: 0% is about no effect
Target sequence (P21728 whole entry, looked up): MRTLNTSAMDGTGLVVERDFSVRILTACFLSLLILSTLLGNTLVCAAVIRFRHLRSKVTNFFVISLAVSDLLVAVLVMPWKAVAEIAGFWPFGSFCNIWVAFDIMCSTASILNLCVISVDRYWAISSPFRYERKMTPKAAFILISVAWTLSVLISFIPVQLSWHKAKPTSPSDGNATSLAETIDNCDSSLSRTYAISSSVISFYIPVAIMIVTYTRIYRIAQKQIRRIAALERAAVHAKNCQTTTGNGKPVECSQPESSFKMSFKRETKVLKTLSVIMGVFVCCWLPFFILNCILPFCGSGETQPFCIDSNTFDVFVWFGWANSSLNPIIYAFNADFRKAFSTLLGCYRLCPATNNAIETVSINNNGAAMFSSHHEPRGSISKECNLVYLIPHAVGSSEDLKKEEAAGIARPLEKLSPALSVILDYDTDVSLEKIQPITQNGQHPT
DRD3 antagonist: blocks the human D3 dopamine receptor; P35462; D3R cells, DiscoveRx beta-arrestin luminescence, antagonist mode; active compounds read low; max response, negative = inhibition, %; 360,000 tested, 2.5% active; AID 652054; in the data active means max response below about -50%; inconclusive means no clear call, values can overlap the other calls; further: on the % scale 0 is the no-effect control and ±100 the full control effect
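Cells expressing the human receptor were seeded at 1500 cells/well, incubated overnight at 37 degrees C in 5% CO2, then exposed to library compounds with dopamine controls for 90 minutes at 37 degrees C before luminescent detection.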
D1 ag: human D1 receptor agonism; HEK293 T-REx D1 cells, calcium flux, agonist mode; activation, % at 2 µM; 360,000 tested, 1% active; P21728; in the data active means activation above about 30%; further: 0% is about no effect
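Tetracycline-induced HEK293 TREx D1 cells, force-coupled to calcium signalling, were dye-loaded with a no-wash calcium kit. Compound was pin-added after a 10 s baseline. Fluorescence was read kinetically at 1 cycle/s for 180 s, with calcium rises flagged as agonism.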
D1 antagonist: human D1 dopamine receptor antagonism; P21728; HEK293 TREx D1 cells, calcium flux, dopamine EC80; active compounds read low; activity change, negative = inhibition, % at 10 µM; 360,000 tested, 3.2% active; AID 504652; in the data active means activity change below about -30%; further: on the % scale 0 is the no-effect control and ±100 the full control effect
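Using tetracycline-induced force-coupled D1 Hek293 cells and a calcium dye, signals were followed for 180 s after compound, then for 180 s after EC80 dopamine, to detect inhibitors.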
D3 ag: activates the human D3 dopamine receptor; D3R DiscoveRx beta-arrestin cells, luminescence, 90 min; P35462; AID 652048; 410,000 tested, 0.58% active; max activation, %; in the data active means max activation above about 30%; further: 0% is about no effect
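Agonist-mode cell screen: cells plated at 1500/well and incubated overnight at 37 °C, then exposed to library compounds for 90 min at 37 °C. Detection reagent was added for 30–60 min at room temperature, and luminescence was read.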
* = called active by the depositor; ? = inconclusive; nt = no result given.

SMILES | D1 potentiator | DRD3 antagonist | D1 ag | D1 antagonist | D3 ag
CCOC(=O)N1CCC(NC(=O)C2CCN(S(=O)(=O)c3cccc4cccnc34)CC2)CC1 | -4 | 23 | 3 | -7 | 0
CCOc1cccc(CN2CCN(c3cccc(C(F)(F)F)c3)CC2)c1O | -4 | -96* | 3 | 2 | -60
CCc1cc(=O)[nH]c(SCC(=O)N2CCC(Cc3ccccc3)CC2)n1 | 1 | -59* | 2 | 9 | -20
S=C(NCC1CCCO1)N1CCN(c2cccc(Cl)c2)CC1 (stereo not drawn) | 5 | -17 | 5 | -9 | -2
COC(=O)C(Sc1nc(C)cc(C)c1C#N)c1ccccc1 (stereo not drawn) | -7 | 5 | 6 | -32* | -3
CCOc1ccc(C(C)NC(=S)NCc2ccc(F)cc2)cc1 (stereo not drawn) | 0 | -2 | 59* | 1 | -1
Oc1ccc(C[C@H]2CN([C@@H](Cc3ccc(O)cc3)CN3CCC[C@@H]3CN3C(=S)NC[C@@H]3Cc3ccccc3)C(=S)N2CCc2ccccc2)cc1 | nt | -53* | nt | nt | -19
COc1ccc(C(=O)O)cc1NC(=S)NC(=O)CSc1ccc(Cl)cc1 | -3 | 0 | 3 | -74* | -3
Cc1cn([C@H]2C[C@H](O)[C@@H](CNC/C=C/c3ccccc3[N+](=O)[O-])O2)c(=O)[nH]c1=O | nt | -23 | nt | nt | 74*
C/C(=C\c1ccccc1)CN1CCN(c2cccc(Cl)c2)CC1 | -9 | -137* | 2 | -14 | -18
COc1ccc(OCC(=O)Nc2nnc3n2CCS3)cc1 | -2 | nt | 1 | 25 | -5
CCc1nc(C)cn1S(=O)(=O)c1ccc(Cl)c(Cl)c1OC | -2 | nt | 8 | 16 | 4
Clc1ccccc1CN1CCN(c2ncccn2)CC1 | -1 | -4 | -3 | 4 | 21
O=C(COc1ccc(F)cc1)Nc1c(C(=O)N2CCC(N3CCCCC3)CC2)oc2ccccc12 | -4 | 8 | 4 | -35* | -20
Cn1cc(CN2CCCC(C(=O)Nc3cccc(-c4cc5ccccc5[nH]4)c3)C2)cn1 (stereo not drawn) | -9 | -68* | 12 | -19 | -7
O=S(=O)(CCSc1nc2ccccc2o1)c1nc2ccccc2s1 | -6 | -62* | 8 | -14 | -11
O=C(Nc1ccc2c(c1)OCCO2)C(CCc1ccccc1)N(Cc1ccccc1)Cc1ccccc1 (stereo not drawn) | nt | 0 | nt | nt | -2
COc1cc(OC)cc(-c2c(-c3ccc(F)cc3)c3cc(-c4ccc5[nH]ccc5c4)ccc3n2C)c1 | 2 | 0 | -1 | nt | -7
O=C(Cn1c(=O)n(-c2ccccc2)c(=O)c2c3c(sc21)CCCC3)Nc1cccc(F)c1 | 1 | nt | 2 | 6 | -6
CCc1c(C2CC2)ncn1Cc1cccc(-c2ccccc2)c1 | nt | -95* | nt | nt | -14
CNC[C@H](CC1CCCCC1)NC[C@H](Cc1ccccc1)NCCC12CC3CC(CC(C3)C1)C2 | 4 | 0 | 32* | 8 | -41
Clc1cccc(Cl)c1NC1=NCCN1 | -3 | nt | 5 | -82* | 7
O=C1/C(=C\c2ccco2)SC(=S)N1c1ccc(O)cc1 | -2 | -26 | 3 | -31* | -3
Cc1ccc2c(c1)c1c(c(=O)n(-c3ccccc3C)c(=O)n1CC(=O)c1ccc(Cl)cc1)n2C | -2 | nt | 4 | -32* | 8
CC1(C)C(c2ccc(Cl)cc2)=[N+]([O-])C2(CCCC/C2=N\O)N1O (stereo not drawn) | -7 | 0 | 3 | -87* | 5
SMILES | D1 potentiator | DRD3 antagonist | D1 ag | D1 antagonist | D3 ag
COc1ccc(Cl)cc1Cn1c(C)c(C(=O)NCc2ccc(C#N)cc2)sc1=O | nt | -50* | nt | nt | -1
CCc1ccc(NC(=O)C(=O)NCCc2sc(-c3ccc(C)cc3)nc2C)cc1 | -2 | nt | 0 | 25 | 7
COc1ccc(NC(=S)NC2CC3CCC(C2)N3Cc2ccco2)cc1 (stereo not drawn) | -6 | -22 | 18 | -64* | -14
CN1CCN(C(=O)c2ccc3ccccc3c2)CC1 | -8 | -83* | 2 | -6 | -61
COc1cccc(C(=O)Nc2cccc(OCc3cc(=O)n4cc(C)ccc4n3)c2)c1 | 1 | nt | -1 | -27 | 4
CCOc1cc(C(=O)NCc2ccncc2)cc(OCC)c1OCC | -1 | -100* | -4 | 9 | -28
Nc1ccc(-c2cc(-c3ccc(N)cc3)nc(-c3ccccc3)n2)cc1 | -6 | 8 | 3 | -3 | -5
Cc1cccnc1C(NC(=O)C1CCN(Cc2ccc(Cl)cc2)CC1)c1ccccc1 (stereo not drawn) | nt | -102* | nt | nt | -29
Cc1nc(SC(C(N)=O)c2ccccc2)c(C#N)c(C)c1C (stereo not drawn) | -1 | -2 | 2 | 1 | 5
CC(=O)c1ccc(NC(=O)Nc2nnc(N3CCCC(C)C3)s2)cc1 (stereo not drawn) | -1 | nt | 1 | -3 | 4
